# DAX1 inh-1 = inhibits human nuclear receptor DAX1 | P51843 | HEK293 Gal4-DAX1 luciferase reporter, luminescence | inhibition, % at 6.75 µM | actives 0.99% (n = 340,000) | AID 504766;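 active = inhibition above the mean over all tested compounds plus 3 SD, cut at about 4.2% in these data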;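 also: 0% = DAX1-transfected cells with DMSO and 100% = empty-vector control cells with DMSO; inhibition shows as a rise in luminescence from relieved DAX1 repression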
# Target sequence (P51843 207-470 limits assumed): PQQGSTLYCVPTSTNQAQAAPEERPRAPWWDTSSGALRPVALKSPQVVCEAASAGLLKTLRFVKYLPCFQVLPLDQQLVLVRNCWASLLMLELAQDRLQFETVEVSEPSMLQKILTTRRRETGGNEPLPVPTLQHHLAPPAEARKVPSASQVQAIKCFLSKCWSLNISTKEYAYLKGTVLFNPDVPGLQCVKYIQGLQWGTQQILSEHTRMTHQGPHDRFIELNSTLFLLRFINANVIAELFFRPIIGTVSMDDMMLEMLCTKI
# ssDAF-12 act = activates DAF-12 receptor from parasite S. stercoralis; AID 652126; actives 1% (n = 370,000); activation, % at 6.8 µM; HEK293 ssDAF-12/GRIP1 lit1-tk-luc reporter, luminescence; % of 3 µM dafachronic acid response;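 active = activation above the mean over all tested compounds plus 3 SD, cut at about 0.9% in these data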;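 also: 0% = DMSO-only wells and 100% = 3 µM delta7-dafachronic acid wells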
# DAX1 inh-2 = DAX1 (NR0B1) inhibition, primary screen | actives 1.1% (n = 370,000) | inhibition, % at 6.8 µM | HEK293T StAR-luciferase reporter, SF-1/DAX-1 repression relief;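 active = inhibition above the mean over all tested compounds plus 3 SD, cut at about 3.6% in these data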;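 also: 0% = DAX-1 cells with DMSO and 100% = cells lacking DAX-1 with DMSO; higher inhibition means more luminescence from relief of DAX-1 repression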
# hgDAF-12 ag = hgDAF-12 agonism, primary luciferase screen | HEK293 GAL4-hgDAF12 UAS-luciferase reporter, agonist luminescence; normalized to butyrate control | activation, % at 6.8 µM | actives 1.8% (n = 370,000) | AID 687014;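 active = activation above a cutoff set at the mean of all screened compounds plus 3 SD, cut at about 10% in these data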;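 also: 0% = DMSO wells and 100% = sodium butyrate wells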
# hcDAF-12 act = activates DAF-12 receptor from parasite H. contortus. activation, % at 6.8 µM. HEK293 hcDAF-12 lit1-tk-luc reporter, luminescence; 0% DMSO, 100% Δ7-dafachronic acid. actives 1.4% (n = 370,000);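 active = activation above the mean of all tested compounds plus 3 SD, cut at about 5.5% in these data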;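 also: 100% = response to 3 µM Δ7-dafachronic acid high control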
# Active calls of the source: *; / = no result shown. The list is not random: actives were taken first. Their share in the collection is about 4.1%.
SMILES,DAX1 inh-1,ssDAF-12 act,DAX1 inh-2,hgDAF-12 ag,hcDAF-12 act
Cc1ccccc1-c1ccc(/C=C2/SC(N3CCOCC3)=NC2=O)o1,5.4*,-2,0,0,-2
C/C(=N\NC(=O)c1ccccc1)c1ccc2c(c1)OCO2,5.2*,-1,3,4,3
C=CCN1C(=O)[C@H](CC(=O)NCCCOCCCC)[C@@]2(C(=O)OCC)CCCC=C12,/,-1,0,-2,-2
Cc1ccc2oc(C(=O)N(C)Cc3ccon3)c(C)c2c1,3,0,2,10,6.5*
O=C1N=C(N2CCOCC2)S/C1=C\c1ccc(-c2ccccc2Cl)o1,0,-1,-1,-2,2
S=C(c1ccc(-c2ccc(Br)cc2)o1)N1CCOCC1,/,0,2,12*,3
O=S(=O)(c1ccc(Cl)c(C(F)(F)F)c1)N1CCN(c2ccccn2)CC1,-1,-1,0,2,0
CCCCOc1ccc(-c2cn3ccccc3n2)cc1[N+](=O)[O-],-1,-1,0,11*,1
Cc1cc(NC(=O)Cc2cn(C)c3ccccc23)ccc1Nc1cccnc1,/,-1,0,1,-2
COc1ccc(CNCCS(=O)(=O)NN2CCOCC2)cc1,0,-1,0,0,-2
O=C(/C=C/c1ccco1)NC1=NCCS1,1,0,2,7,4
O=C(C1CCC(Cn2c(=S)[nH]c3ccccc3c2=O)CC1)N1CCOCC1 (centres undefined),5.7*,-2,-1,-2,0
C/C(=C\c1cc2ccccc2o1)C1Nc2cccc3cccc(c23)N1,1,-1,0,1,0
COC(=O)C1=C(C)N(Cc2cccc(C(F)(F)F)c2)C(=NCc2cc(OC)c(OC)c(OC)c2)NC1c1cccc(Cl)c1 (centres undefined),/,-1,1,-1,2
CC(NC(=O)COC(=O)/C=C/c1ccc([N+](=O)[O-])cc1)c1ccccc1 (centres undefined),-1,-2,0,0,1
Cc1cc(C(=O)N/N=C/c2ccc3c(c2)OCO3)c(C)o1,3,-1,0,11*,1
COc1cc(NC(=O)Nc2nc(C(N)Cc3ccc(C(F)(F)F)cc3)cs2)cc(OC)c1OC (centres undefined),/,-1,0,-2,-1
COc1ccc(C(=O)COC(=O)c2cccnc2Cl)c(OC)c1,2,-1,1,13*,0
CC(=O)c1nc2ccccc2n1CCc1ccccc1,2,1.2*,0,1,0
O=c1oc2cc(Cl)ccc2n1CSc1nc2ccccc2s1,3,1,3,12*,6.5*
CCOC(=O)Sc1nc2ncncc2[nH]1,1,-1,0,4,0
OC(c1cc(F)cc(Cl)c1)c1ncc(-c2cccc(C(F)(F)F)c2)[nH]1 (centres undefined),/,-1,0,-1,-1
Cc1cc(Nc2cc(F)ccc2C)n2nc(C)nc2n1,3,-1,0,-1,0
O=C(C[C@@H]1C/C=C\C[C@H](Cc2ccc(F)cc2)C(=O)OCCNC1=O)N[C@H](CO)Cc1ccccc1,2,-2,0,0,-1
Cc1ccc(S(=O)(=O)N2C[C@H]3[C@H]4C(=O)N(c5ccccc5)C(=O)[C@H]4CC(=O)[C@H]3[C@@H]2c2ccccc2F)cc1,/,-1,0,-2,1
SMILES,DAX1 inh-1,ssDAF-12 act,DAX1 inh-2,hgDAF-12 ag,hcDAF-12 act
COc1ccccc1NC(=S)NNC(=O)c1ccccc1Br,-1,1.3*,2,10,4
CC(=O)c1cccc(NC(=S)NC(=O)c2cccc(C)c2)c1,0,-1,2,13*,1
COc1cc(-c2nc3ccccc3c(=O)n2N)cc(OC)c1OC,-2,5.7*,-1,3,-1
CC(=O)OCCCN(C)CC/C=C1/c2ccccc2CSc2ccccc21,0,1.0*,0,0,-1
COC(=O)Nc1ccc(C)c(NC(=O)OC)c1,-1,-1,0,0,6.4*
CC(C)(C)OC(=O)N(CCc1ccccc1)Cc1cccc(OCc2cccc(NC(=O)c3ccccc3)c2)c1,-1,-1,4.1*,1,1
Cc1c[nH]c2cccc(-c3ccccc3)c12,/,-1,0,1,0
COc1cc(NC(=O)c2sc(C)nc2C)c(OC)cc1NC(=O)c1ccccc1,-1,-2,0,0,1
Nc1c(NC=O)c(=O)n(Cc2ccccc2)c(=O)n1Cc1ccccc1,2,-1,0,1,0
Cn1c(Cn2c(=O)sc3ccccc32)nnc1SCC(=O)NC1CCCC1,5.2*,0,0,2,1
CC(=O)C(C)Oc1ccc2c3c(c(=O)oc2c1)CCCCC3 (centres undefined),2,-1,0,11*,4
CCc1ccc(S(=O)(=O)Nc2c(C)nc3nc[nH]n3c2=O)cc1,8.0*,-1,0,-1,-1
CCOc1ccc(NC(=O)CN(C)C(=O)c2cc(S(=O)(=O)N3CCCCCC3)ccc2OC)cc1OCC,0,0,3.9*,1,-1
CCOc1ccccc1NC(=O)C(C)N1C(=O)c2ccccc2S1(=O)=O (centres undefined),0,-1,3.7*,-1,0
c1ccc2nc(-c3ccc(N4CCOCC4)cc3)ccc2c1,-2,0,3.8*,9,6.3*
CCOc1ccc(C(C)=O)cc1CN1c2ccc(S(N)(=O)=O)cc2CC1C (centres undefined),0,-1,-1,-1,-1
O=C(/C=C/c1ccc(-c2ccccc2[N+](=O)[O-])o1)c1ccccc1,1,0,0,1,2
Cc1ccc(S(=O)(=O)N2CCCCC2)cc1C(=O)NCc1ccc(S(N)(=O)=O)cc1,0,0,0,-1,-1
COc1ccc(Cc2c(-c3ccccc3)nc3ccc(Cl)cn23)c(C)c1,/,0,2,5,2
O=C1C=C(N2CCCCC2)C2(CCCCC2)O1,0,-1,-1,2,0
COc1cc(OC)cc(C(=O)NNC(=S)Nc2ccccc2OC)c1,2,-2,0,2,2
c1coc(-c2cc3nc(NCc4ccc5c(c4)OCO5)ccn3n2)c1,/,-1,0,4,1
COc1ccc(NC(=O)c2cccc(OC(F)F)c2)cc1Cl,-1,-2,2,11*,1
O=C(CCN1C(=O)C2C3CCC(C3)C2C1=O)Nc1ccccc1C(F)(F)F (centres undefined),2,6.0*,0,4,-1
CCCCCN1CCCCC(NC(=O)c2ccc(F)cc2)C1=O (centres undefined),/,-1,-1,-2,-2
c1ccc(OCc2nc3ccccc3[nH]2)cc1,3,-1,2,11*,0
CCOc1ccc(-c2cc(C(=O)NCc3ccc(F)cc3)[nH]n2)c(C)c1,/,-1,0,3,-2
Cc1ccc(CC2SC(N=C(N)N)=NC2=O)cc1 (centres undefined),0,-1,0,0,0
